Lmaj promast = inhibitors of Leishmania major promastigote growth; Leishmania major promastigotes, resazurin fluorescence viability; inhibition, % at 10 µM; 200,000 tested, 9% active; in the data active = inhibition above about 50%;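 note: promastigotes grown with compound for 44 hours at 28 °C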
CHOP inh = inhibitors of CHOP induction in ER stress response. inhibition, % at 10 µM. 220,000 tested, 3.8% active. CHO-K1 CHOP-promoter luciferase, tunicamycin-induced, 15-18 h;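 active = compounds that reduced the stress-induced luciferase reporter signal by more than about 70% of percent inhibition, limit read from the data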
WT yeast gro inh = growth inhibition of WT yeast, mitochondrial fusion screen; 190,000 tested, 2.1% active; AID 1362; inhibition, % at 10 µM; mitochondrial fusion phenotypic screen, WT strain; in the data active = inhibition above about 58%; tested in S. cerevisiae
Arbovirus anti = blocks arbovirus infection | 200,000 tested, 0.37% active | AID 1251 | inhibition, % at 10 µM | arbovirus infection cell-based antiviral screen; in the data active = inhibition above about 30%
CHOP confirm = confirmation of CHOP induction inhibitors; 2,100 tested, 45% active; inhibition, % at 10 µM; shares compounds with CHOP inh; CHO-CHOP promoter luciferase reporter, tunicamycin-induced, luminescence;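 active = mean of three repeat readings of reporter signal inhibition above a set limit, cut at about 70% in these data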
Each line names hits and unclear results; the compound was inactive in the other large screens (follow-up assays come after a bar, where shown). Shown are actives, neighbours in structure and some others; about 12% of the full set was active somewhere.

CCN(CCO)c1ncnc2c1sc1nc(C(C)C)c3c(c12)CC(C)(C)OC3	CHOP inh 99 | CHOP confirm 103
Cc1cccc(NC(=S)NCc2ccc3c(c2)OCO3)c1	none
CCOc1ccc(S(=O)(=O)Nc2ccc(F)cc2)c(C)c1C	CHOP inh 106.1 | CHOP confirm inactive
Cc1ccc(/C=C2\CCC3=C2OC(N)=C(C#N)C3c2ccc(C)cc2)cc1 (centres undefined)	Lmaj promast 100.4, CHOP inh 97.8 | CHOP confirm inactive
Cc1cc(/C(=N/O)C(C)(C)NO)ccc1Cl	CHOP inh 101.8 | CHOP confirm inactive
Cc1ccc(S(=O)(=O)/N=C2/C=C(Sc3ncn[nH]3)C(=O)c3ccccc32)cc1	Lmaj promast 99.9, CHOP inh 107.8 | CHOP confirm 108.4
CCN(CC)S(=O)(=O)c1cc(NC(=O)CNc2c(C)n(C)n(-c3ccccc3)c2=O)ccc1C	none
Clc1ccc(SCc2cc(-c3ccc(Cl)cc3)on2)cc1	none
O=C(OCC(=O)N1CCN(C(=O)c2ccco2)CC1)c1cc(-c2cccc(Br)c2)nc2ccccc12	none
COC(=O)c1nn(-c2ccccc2)c(Sc2ccc(Br)cc2)c1/C=N/O	none
Cc1csc(NC(=O)Cc2coc3cc(C)c(C(C)C)cc23)n1	CHOP inh 99.4 | CHOP confirm inactive
COc1cccc(/C=N\NC(=O)c2ccc(Cn3cc(Br)c([N+](=O)[O-])n3)o2)c1O	Lmaj promast 100.2, CHOP inh 97.0 | CHOP confirm inactive
COc1cccc(C(=O)C(C#N)=C(SC)SC)c1	CHOP inh 102.3 (no result: Lmaj promast, WT yeast gro inh, Arbovirus anti) | CHOP confirm 118.1
O=C(CSc1ccc2nnc(-c3cccc(F)c3)n2n1)N1CCCc2ccccc21	CHOP inh 105.0 | CHOP confirm inactive
O=c1[nH]c2ccc(Cl)cc2c(-c2ccccc2)c1SC(=S)N1CCOCC1	CHOP inh 98.9 (no result: WT yeast gro inh) | CHOP confirm inactive
Cc1ccc(N2CCN(S(=O)(=O)c3ccc(F)c(C)c3)CC2)c(C)c1	none
Cc1[nH]nc(SCC(=O)NCc2ccc(Cl)cc2)c1[N+](=O)[O-]	none
COc1ccc(NC(=O)c2ccc(-c3ccc([N+](=O)[O-])cc3)o2)cc1	none
O=C(c1cc2c(s1)CCCC2)N1CCN(c2ccccc2)CC1	none
C#CC(=O)N(c1ccc(OC)c(OC)c1)C(C(=O)NC1CCCC1)c1cccs1 (centres undefined)	Lmaj promast 100.2, CHOP inh 108.8 | CHOP confirm 121.7
CCCCCCn1c(N2CCC(C)CC2)nc2c1c(=O)[nH]c(=O)n2C	CHOP inh 100.1 | CHOP confirm 104.7
Cc1ccc(-c2nc(-c3ccccn3)no2)cc1	none (no result: CHOP inh) | CHOP confirm 124.3
CC(C)(C)c1ccc(-c2n[nH]c(=S)n2C2CCCC2)cc1	CHOP inh 107.2, WT yeast gro inh 71.6 | CHOP confirm 121.4
CS(=O)(=O)N1CCN(c2ccccc2NC(=O)CSc2ccc(Cl)cc2)CC1	none
Cc1ccc(Cl)cc1NC(=O)COC(=O)CC1CC2CCC1C2 (centres undefined)	CHOP inh 99.8 | CHOP confirm inactive
Oc1ccccc1-n1c(-c2ccccc2)ccc1-c1ccccc1	CHOP inh 104.5 (no result: Lmaj promast, WT yeast gro inh, Arbovirus anti) | CHOP confirm 118.6
CC(C)C[C@H](NC(=O)c1[nH]cnc1C(=O)Nc1ccccc1)C(=O)OC(C)(C)C	CHOP inh 106.0 (no result: Lmaj promast, WT yeast gro inh, Arbovirus anti) | CHOP confirm 112.5
CCCCNS(=O)(=O)c1ccc(NC(=O)Cc2ccccc2[N+](=O)[O-])cc1	none
O=C(CN1CCc2[nH]c3ccccc3c2C1)N1CCCCC1	none
CCCCNc1ccc(C(CC(N)=O)NC(=O)Cc2cccc3ccccc23)cc1[N+](=O)[O-] (centres undefined)	CHOP inh 104 (no result: Lmaj promast, WT yeast gro inh, Arbovirus anti) | CHOP confirm inactive
O=C1C(=C2SCCCS2)CC/C1=C\c1ccc(F)cc1	CHOP inh 107.6 | CHOP confirm 114.6
CSC(SC)=C(C#N)C(=O)c1ccccc1	CHOP inh 106.7 (no result: Lmaj promast, WT yeast gro inh, Arbovirus anti) | CHOP confirm 102.0
O=C(/C=C/c1ccccc1)c1ccc2c(c1)OCCCCO2	none
C#CC(=O)N(c1cccc(OC)c1)C(C(=O)NC1CCCC1)c1cccs1 (centres undefined)	Lmaj promast 100.4, CHOP inh 108.0 | CHOP confirm 119.3
CCCCOc1ccc(-c2cn3ccccc3n2)cc1[N+](=O)[O-]	none
O=C1CC(c2cccc(Cl)c2)CC(O)=C1C=Nc1cccc(Cl)c1 (centres undefined)	CHOP inh 99.0, WT yeast gro inh 80.8 | CHOP confirm 72.3
Cc1cnc(NC(=O)c2cc3c(C)nn(Cc4ccccc4Cl)c3s2)s1	Lmaj promast 60.1, CHOP inh 104.0 | CHOP confirm inactive
Cc1cc(C)c2[nH]c(=O)c(CN(Cc3nnnn3C3CCCC3)C3CCCCC3)cc2c1	none
CC(C)=CCCC1(C)C=Cc2c(c(C)cc3c2[nH]c2cc(O)ccc23)O1 (centres undefined)	CHOP inh 104.2 (no result: Lmaj promast, WT yeast gro inh, Arbovirus anti) | CHOP confirm 118.7
O=C1c2cccc3c([N+](=O)[O-])ccc(c23)C(=O)N1c1ccc(Cl)cn1	Lmaj promast 100.5, CHOP inh 108.9 | CHOP confirm inactive
COc1ccc2c(-c3cc4ccc(OCc5ccc(F)cc5)cc4oc3=O)cc(=O)oc2c1	Lmaj promast 52.2, CHOP inh 103.4 | CHOP confirm inactive
O=C(/C=C/c1ccccc1)NC(NC(=S)Nc1ccc(Cl)cc1)C(Cl)(Cl)Cl (centres undefined)	CHOP inh 108.6 | CHOP confirm inactive
Cc1cc(C(=O)COC(=O)c2ccccc2O)c(C)n1Cc1cccs1	CHOP inh 109 | CHOP confirm 111
Cc1ccc(C2=NNC(=O)C(P(=O)(c3ccccc3)c3ccccc3)C2)cc1 (centres undefined)	none
CCOC(=O)Cc1csc(NC(=O)NC2(C(F)(F)F)Oc3ccc(Cl)cc3O2)n1 (centres undefined)	Lmaj promast 52.9, CHOP inh 104.6 | CHOP confirm 111.3
COc1ccc(-c2ccc(C#N)c(SCC(=O)Nc3sc4c(c3C#N)CCC4)n2)cc1OC	CHOP inh 101.9 | CHOP confirm inactive
CCCCn1c(N2CCC(Cc3ccccc3)CC2)nc2c1c(=O)[nH]c(=O)n2C	Lmaj promast 78.4, CHOP inh 97.3, WT yeast gro inh 67.7 | CHOP confirm 102.7
Cn1c(=O)[nH]c(=O)c2c1nc([N+](=O)[O-])n2Cc1ccccc1	CHOP inh 106.5 (no result: Lmaj promast, WT yeast gro inh, Arbovirus anti) | CHOP confirm 121.3
CCCc1nc(NCc2ccco2)c(C#N)c2c1COC(C)(C)C2	CHOP inh 104.0 | CHOP confirm inactive
CCOC(=O)c1cnc2nc(C)[nH]n2c1=O	none
C=CCNC(=S)NNC(=O)c1ccc(OCCC)cc1	none
Cc1ccc2nc(NC(=O)c3ccc4ncsc4c3)sc2c1	CHOP inh 102.7 | CHOP confirm inactive
CCN(CC)S(=O)(=O)c1ccc(NN=C2CCN(C(C)C)CC2)c([N+](=O)[O-])c1	none (no result: Lmaj promast, WT yeast gro inh, Arbovirus anti)
Cn1c(-c2cccc(OCc3ccccc3)c2)nc2c1c(=O)[nH]c(=O)n2Cc1ccccc1	CHOP inh 106.3 | CHOP confirm 78.7
CCOC(=O)c1ccc(NC(=O)N2CCN(c3ccccc3OC)CC2)cc1	none

Source: PubChem BioAssay
